Measurements from ChEMBL document CHEMBL1961873, “Compounds: GSK PKIS; Assays: Nanosyn kinase panel” (2012).
“And” between values parts separate entries of the source, which are not always exact repeats. Equal values may be shown once.

Key:
[1] = molecular target: T1, Tyrosine-protein kinase receptor TYRO3 (Homo sapiens) (UniProt Q06418); conditions: at 1 µM
T1 sequence (whole entry): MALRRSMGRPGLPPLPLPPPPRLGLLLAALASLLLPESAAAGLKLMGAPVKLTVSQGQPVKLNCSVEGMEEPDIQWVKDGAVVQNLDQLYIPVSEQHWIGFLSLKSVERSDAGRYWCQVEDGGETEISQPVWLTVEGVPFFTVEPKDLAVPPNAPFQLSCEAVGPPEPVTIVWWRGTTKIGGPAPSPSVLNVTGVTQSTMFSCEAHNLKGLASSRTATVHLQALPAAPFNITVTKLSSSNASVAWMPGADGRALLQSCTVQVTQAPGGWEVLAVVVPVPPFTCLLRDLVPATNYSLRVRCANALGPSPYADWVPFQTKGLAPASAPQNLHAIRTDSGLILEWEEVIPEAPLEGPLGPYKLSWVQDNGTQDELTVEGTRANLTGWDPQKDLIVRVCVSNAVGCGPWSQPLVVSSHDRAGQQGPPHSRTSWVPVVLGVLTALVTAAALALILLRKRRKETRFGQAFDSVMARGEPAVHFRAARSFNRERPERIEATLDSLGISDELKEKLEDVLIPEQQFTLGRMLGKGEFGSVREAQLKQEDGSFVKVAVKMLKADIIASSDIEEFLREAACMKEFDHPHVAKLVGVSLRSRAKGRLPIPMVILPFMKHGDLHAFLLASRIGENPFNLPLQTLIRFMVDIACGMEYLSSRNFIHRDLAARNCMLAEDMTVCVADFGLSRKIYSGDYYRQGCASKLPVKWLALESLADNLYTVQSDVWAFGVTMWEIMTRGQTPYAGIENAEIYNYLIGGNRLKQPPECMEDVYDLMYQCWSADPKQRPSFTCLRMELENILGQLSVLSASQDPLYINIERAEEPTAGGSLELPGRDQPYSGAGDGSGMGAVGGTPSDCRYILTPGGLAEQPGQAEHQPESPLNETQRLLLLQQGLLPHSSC

[2] = molecular target: Tyrosine-protein kinase Yes (Homo sapiens) (UniProt P07947); conditions: at 0.1 µM
[3] = molecular target: Tyrosine-protein kinase Yes (Homo sapiens) (UniProt P07947); conditions: at 1 µM
[4] = molecular target: T2, Tyrosine-protein kinase ZAP-70 (Homo sapiens) (UniProt P43403); conditions: at 0.1 µM
T2 sequence (whole entry): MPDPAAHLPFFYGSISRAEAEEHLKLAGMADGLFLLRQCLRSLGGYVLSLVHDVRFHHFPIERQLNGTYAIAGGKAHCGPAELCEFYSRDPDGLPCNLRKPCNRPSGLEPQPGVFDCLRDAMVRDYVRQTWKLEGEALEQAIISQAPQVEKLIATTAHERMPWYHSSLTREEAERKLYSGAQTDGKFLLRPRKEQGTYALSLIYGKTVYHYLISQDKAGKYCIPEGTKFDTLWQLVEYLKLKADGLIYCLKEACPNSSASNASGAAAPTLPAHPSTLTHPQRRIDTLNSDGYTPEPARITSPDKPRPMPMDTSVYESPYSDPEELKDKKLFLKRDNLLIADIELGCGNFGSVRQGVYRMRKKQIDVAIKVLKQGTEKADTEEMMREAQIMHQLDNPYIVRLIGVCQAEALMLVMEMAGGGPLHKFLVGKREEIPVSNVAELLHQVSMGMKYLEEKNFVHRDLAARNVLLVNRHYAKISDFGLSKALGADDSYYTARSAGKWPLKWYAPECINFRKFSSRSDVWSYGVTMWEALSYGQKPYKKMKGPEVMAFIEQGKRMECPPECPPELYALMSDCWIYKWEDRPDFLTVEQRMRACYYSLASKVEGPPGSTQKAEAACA

[5] = molecular target: T2, Tyrosine-protein kinase ZAP-70 (Homo sapiens); conditions: at 1 µM
[6] = molecular target: Serine/threonine-protein kinase B-raf (Homo sapiens) (UniProt P15056); conditions: at 0.1 µM
[7] = molecular target: Serine/threonine-protein kinase B-raf (Homo sapiens) (UniProt P15056); conditions: at 1 µM
[8] = test system: Serine/threonine-protein kinase B-raf (Homo sapiens), P15056 [V600E]; conditions: at 0.1 µM
[9] = test system: Serine/threonine-protein kinase B-raf (Homo sapiens), P15056 [V600E]; conditions: at 1 µM
[10] = molecular target: RAF proto-oncogene serine/threonine-protein kinase (Homo sapiens) (UniProt P04049); conditions: at 0.1 µM;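 also: values are mean CRAF kinase inhibition from profiling of the GSK Published Kinase Inhibitor Set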
Sequence of RAF proto-oncogene serine/threonine-protein kinase (Homo sapiens) (P04049 whole entry): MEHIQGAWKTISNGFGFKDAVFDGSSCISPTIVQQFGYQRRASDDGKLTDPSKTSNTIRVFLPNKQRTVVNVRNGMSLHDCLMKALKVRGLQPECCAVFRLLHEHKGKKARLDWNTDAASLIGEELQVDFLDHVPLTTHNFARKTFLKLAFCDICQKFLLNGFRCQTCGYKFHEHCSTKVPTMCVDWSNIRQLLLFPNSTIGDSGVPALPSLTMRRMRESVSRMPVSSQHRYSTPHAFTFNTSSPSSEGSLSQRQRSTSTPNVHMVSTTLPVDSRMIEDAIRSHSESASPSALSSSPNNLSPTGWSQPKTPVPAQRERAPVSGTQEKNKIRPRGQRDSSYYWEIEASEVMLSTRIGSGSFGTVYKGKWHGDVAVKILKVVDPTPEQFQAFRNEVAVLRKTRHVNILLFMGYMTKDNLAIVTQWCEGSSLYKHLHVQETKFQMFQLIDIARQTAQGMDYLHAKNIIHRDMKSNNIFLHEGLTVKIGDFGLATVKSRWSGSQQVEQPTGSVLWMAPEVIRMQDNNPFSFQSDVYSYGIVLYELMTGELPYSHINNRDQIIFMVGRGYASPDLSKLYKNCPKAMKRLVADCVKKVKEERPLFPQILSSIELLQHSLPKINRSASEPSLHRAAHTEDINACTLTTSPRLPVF

Sequence of Serine/threonine-protein kinase B-raf (Homo sapiens) (P15056 whole entry): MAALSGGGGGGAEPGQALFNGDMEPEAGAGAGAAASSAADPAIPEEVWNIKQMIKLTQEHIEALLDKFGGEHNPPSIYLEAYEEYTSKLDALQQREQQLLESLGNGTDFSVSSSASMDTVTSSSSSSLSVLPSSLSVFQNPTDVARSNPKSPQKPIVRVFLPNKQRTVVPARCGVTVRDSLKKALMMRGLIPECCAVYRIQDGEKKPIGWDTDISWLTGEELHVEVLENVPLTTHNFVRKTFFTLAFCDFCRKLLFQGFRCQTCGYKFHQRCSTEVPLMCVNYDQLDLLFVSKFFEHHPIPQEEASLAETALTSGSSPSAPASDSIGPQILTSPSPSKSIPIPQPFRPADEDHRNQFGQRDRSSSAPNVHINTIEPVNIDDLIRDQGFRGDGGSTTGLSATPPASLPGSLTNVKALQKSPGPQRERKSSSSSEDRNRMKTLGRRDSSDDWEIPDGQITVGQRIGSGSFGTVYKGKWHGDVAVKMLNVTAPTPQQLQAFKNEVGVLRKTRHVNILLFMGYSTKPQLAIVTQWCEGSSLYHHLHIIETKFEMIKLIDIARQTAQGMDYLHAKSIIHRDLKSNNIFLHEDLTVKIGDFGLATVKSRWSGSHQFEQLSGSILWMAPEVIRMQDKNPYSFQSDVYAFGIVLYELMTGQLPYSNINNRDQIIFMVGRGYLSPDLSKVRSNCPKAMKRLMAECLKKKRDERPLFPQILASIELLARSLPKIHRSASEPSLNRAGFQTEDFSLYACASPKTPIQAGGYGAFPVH
Sequence of Serine/threonine-protein kinase B-raf (Homo sapiens), P15056 [V600E] (P15056 whole entry V600E): as the sequence (P15056 whole entry) above, with V600E counted along it
Sequence of Tyrosine-protein kinase Yes (Homo sapiens) (P07947 2-543 limits assumed): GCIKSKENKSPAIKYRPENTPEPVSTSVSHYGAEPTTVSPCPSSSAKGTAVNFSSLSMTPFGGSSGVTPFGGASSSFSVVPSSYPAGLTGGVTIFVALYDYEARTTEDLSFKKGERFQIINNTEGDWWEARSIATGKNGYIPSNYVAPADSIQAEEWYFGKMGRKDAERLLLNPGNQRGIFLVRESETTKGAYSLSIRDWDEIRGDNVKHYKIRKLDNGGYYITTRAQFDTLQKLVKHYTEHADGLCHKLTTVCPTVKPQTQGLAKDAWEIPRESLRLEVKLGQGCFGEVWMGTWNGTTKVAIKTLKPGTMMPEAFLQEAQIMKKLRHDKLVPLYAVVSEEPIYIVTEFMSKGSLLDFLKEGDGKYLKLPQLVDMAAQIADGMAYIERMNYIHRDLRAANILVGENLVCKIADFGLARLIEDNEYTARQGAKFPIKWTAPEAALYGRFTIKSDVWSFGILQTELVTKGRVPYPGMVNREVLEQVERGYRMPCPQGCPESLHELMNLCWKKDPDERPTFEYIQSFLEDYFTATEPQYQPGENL

Row | SMILES | inhibition [1] | inhibition [2] | inhibition [3] | inhibition [4] | inhibition [5] | inhibition [6] | inhibition [7] | inhibition [8] | inhibition [9] | inhibition [10]
1 | Nc1ncnc2occ(-c3ccc(NC(=O)Nc4cc(C(F)(F)F)ccc4F)cc3)c12 | 35.9% and 19% | 6.63% and 1.99% | 32.5% and 23.6% | 1.41% and -6.7% | 3.15% and -0.06% | 2.87% and -2.08% | 7.26% and 0.64% | 2.85% and -0.81% | 11.3% and 5.32% | -9.78% and -3.09%
2 | O=C(O[C@H]1CN[C@H](C#Cc2cc3ncnc(Nc4ccc5c(cnn5Cc5ccccc5)c4)c3s2)C1)N1CCOCC1 | 1.4% | 1.73% | 23.1% | -4.53% | 2.2% | -0.55% | -2.69% | -0.19% | -0.28% | -0.85%
3 | CCOc1ccc2c(-c3ccnc(Nc4cc(OC)cc(C(F)(F)F)c4)n3)cnn2n1 | 4.4% | 2.04% | 6.75% | 0.43% | 3.29% | 0.89% | 1.03% | 0.43% | 1.03% | -4.87%
4 | CC(C)c1ccc(-c2cc(-c3c[nH]nc3-c3ccccn3)ccn2)cc1 | 2.71% | 0.42% | 0.34% | 1.32% | 1.31% | 0.6% | 3.57% | 0% | 3.39% | 1.14%
5 | Nc1nonc1-c1nc2cnccc2n1C1CC1 | 4.53% and 2.7% | -0.59% and 1.1% | 1.1% and 2.73% | 0.56% and -1.17% | 3.98% and -1.48% | 5.09% and 3.82% | 9.07% and 5.15% | 4.37% and 3.69% | 8.28% and 5.87% | 6.05% and 2.66%
6 | CC1=C(C(=O)Nc2ccc3[nH]nc(C)c3c2)C(c2ccc(C(F)(F)F)cc2)CC(=O)N1 (stereo not given) | 2.61% | 2.7% | 11.8% | 0.65% | 2.13% | 6.25% | 38.8% | 5.77% | 37.9% | 3.79%
7 | CS(=O)(=O)CCNCc1ccc(-c2ccc3ncnc(Nc4ccc(OCc5cccc(C(F)(F)F)c5)cc4)c3c2)o1 | 0.73% | 0.5% | 5.33% | 3.18% | 0.41% | 6.08% | 8.69% | 4.37% | 5.8% | 1.96%
8 | COc1ccc2ncn(-c3cc(O[C@H](C)c4ccccc4C(F)(F)F)c(C(N)=O)s3)c2c1 | 2.75% | -2.36% | 1.07% | 2.16% | 2.62% | -0.46% | -2.23% | -1.03% | -0.82% | -0.27%
9 | c1ccc(-c2n[nH]cc2-c2ccnc(-c3ccc(OCCn4ccnc4)cc3)c2)nc1 | 1.47% | 1.05% | 8.13% | 2.15% | 2.34% | 2.04% | 1.85% | 0.71% | 1.34% | -0.53%
10 | COc1cccc(-n2ncc3c(N/N=C/c4ccc(C(=O)NCCN(C)C)cc4)ncnc32)c1 | 60.6% | 58.5% | 86% | -2.3% | 4.14% | 11.1% | 27.8% | 9.71% | 23.6% | 2.11%
11 | COc1c(C(N)=O)cc(-c2ccc(Cl)cc2)cc1-c1ccc(S(N)(=O)=O)cc1 | 2.96% | 1.57% | 4.52% | 2.39% | 4.12% | 6.5% | 8.57% | 4.06% | 3.68% | 2.31%
12 | N#Cc1ccc2c(-c3ccnc(NC4CC4)n3)c(-c3ccc(F)cc3)nn2c1 | 0.69% | 2.22% | 3.79% | -2.8% | 1.15% | 2.6% | 5.81% | 2.7% | 4.72% | -0.7%
13 | NS(=O)(=O)c1ccc(N/N=C2\C(=O)Nc3ccc(C(=O)NCc4ccncc4)cc32)cc1 | 8.28% | 4.07% | 17.1% | 2.55% | 3.8% | 14.8% | 56.7% | 15.1% | 56.3% | 0.58%
14 | NS(=O)(=O)c1cccc(N/C=C2\C(=O)Nc3ccccc32)c1 | 8.3% | 4.04% | 9.49% | 1.68% | 4.58% | 6.24% | 7.76% | 6.39% | 7.82% | -0.16%
15 | COc1cc(Nc2ncc(-c3ccccc3)o2)cc(OC)c1 | 8.91% | 5.8% | 39.5% | 2.8% | 1.02% | 7.08% | 6.68% | 5.31% | 3.47% | 0.47%
16 | O=C(O[C@H]1CN[C@H](C#Cc2cc3ncnc(Nc4ccc5c(ccn5Cc5cc(F)ccc5F)c4)c3s2)C1)N1CCOCC1 | 3.08% | 0.85% | 8.22% | 0.89% | 2.72% | 6% | 6.76% | 6.11% | 6.31% | 1.88%

Row | SMILES | inhibition [1] | inhibition [2] | inhibition [3] | inhibition [4] | inhibition [5] | inhibition [6] | inhibition [7] | inhibition [8] | inhibition [9] | inhibition [10]
17 | FC(F)(F)CNc1nccc(-c2cnn3ncccc23)n1 | 2.17% | 1.28% | 1.55% | 0.71% | 1.8% | 4.03% | 3.85% | 3.08% | 2.52% | -1.22%
18 | Nc1nccc(-c2c(-c3ccc(F)cc3)ncn2C2CCNCC2)n1 | 1.14% and -0.71% | -1.29% and 0.36% | 11.9% and 16.2% | 1.4% and 0.85% | -2.69% and 1.59% | -2.89% and 1.95% | -0.2% and 7.76% | -4.19% and 1.23% | 0.9% and 7.41% | -3.57% and -1.58%
19 | NS(=O)(=O)c1ccc(N/N=C2\C(=O)Nc3cccc(CCc4ccncc4)c32)cc1 | 2.17% | 4.12% | 11.4% | -0.82% | 13.7% | 1.54% | 1.46% | 3.22% | 2.2% | -0.07%
20 | CCCNc1cccc(-n2ncc3c(N/N=C/c4ccncc4)ncnc32)c1 | 42.8% | 43.1% | 82.8% | 2.44% | 3.95% | 0% | 1.5% | 0.21% | 2.86% | -0.1%
21 | COC(=O)Nc1nc2ccc(Oc3ccc(NC(=O)Nc4cc(C(F)(F)F)ccc4F)cc3)cc2s1 | 40% | 4.21% | 11.5% | 1.19% | -0.75% | 2.35% | 22.1% | 2.96% | 37.3% | 8.71%
22 | COc1ccccc1-c1cc(/C=C2\C(=O)Nc3ncc(Br)cc32)cc(Br)c1O | 3.41% | -0.07% | 12.9% | 2.43% | 6.67% | 6.58% | 10.5% | 7.25% | 8.04% | -0.19%
23 | CS(=O)(=O)CCNCc1ccoc1-c1ccc2ncnc(Nc3ccc(OCc4ccccc4)cc3)c2c1 | 3.68% | 4.12% | 21.9% | -0.82% | 2.26% | 1.03% | 1.49% | 1.75% | 1.31% | -1.29%
24 | COc1cc2c(cc1Nc1nc(Nc3cccc(F)c3C(N)=O)c3cc[nH]c3n1)N(C(=O)CN1CCN(C(C)C)CC1)CC2 | 0.01% | 1.54% | 1.04% | 2.59% | 3.22% | 2.3% | 7.9% | 2.2% | 4.6% | 0.97%
25 | OCCCNc1nccc(-c2c(-c3ccc(F)cc3)nn3cc(C(F)(F)F)ccc23)n1 | 1.03% | 1.78% | 1.85% | 2.54% | -1.3% | 3.71% | 11.6% | 2.84% | 9.93% | 0.53%
26 | COC(=O)Nc1nc2cc(Oc3ccc(NC(=O)Nc4ccccc4)cc3)ccc2[nH]1 | 4.81% | 0.64% | 4.69% | 0.7% | 1.28% | 4.74% | 4.26% | 5.49% | 5% | -5.27%
27 | O=C(O[C@H]1CN[C@H](C#Cc2cc3ncnc(Nc4ccc(OCc5cccc(F)c5)c(Cl)c4)c3s2)C1)N1CCOCC1 | 5.62% | 0.43% | 8.74% | 3.21% | 0.2% | 9.9% | 7.06% | 8.49% | 6.1% | 10.3%
28 | CS(=O)(=O)Nc1ccc(-c2cc(-c3ccccc3)cc(C(N)=O)c2N)cc1 | 0.42% | 0.79% | 4.67% | -2.43% | -3.4% | 2.34% | 3.97% | 2.93% | 3.58% | -0.86%
29 | CC1=C(C(=O)Nc2ccc3[nH]ncc3c2)C(c2ccc(F)cc2)N=C(c2ccc(C(F)(F)F)nc2)N1 (stereo not given) | 3.3% | 1.26% | 4.23% | 2.61% | 1.68% | 1.92% | 5.6% | 1.17% | 6.02% | 1.11%
30 | Fc1cccc(COc2ccc(Nc3ncncc3C#Cc3ccccc3)cc2Cl)c1 | 9.44% | 4.11% | 3.65% | 2.29% | 1.11% | 6.77% | 4.45% | 6.66% | 5.53% | -0.3%
31 | CCS(=O)(=O)c1ccc(OC)c(Nc2ncc(-c3cccc(F)c3)o2)c1 | 26.2% | 75.9% | 96.3% | 1.94% | 5.25% | 7.42% | 10% | 4.95% | 4.95% | 1.22%
